# Measured values: PubChem BioAssay (NCI)
# Compounds without any hit were thinned out: in the full panel of roughly 83,000, 20% have a hit.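 Interpretation: 100, growth as untreated; towards 0, rising growth inhibition; 0, no net growth; 0 to -100, cell death. Compounds scoring below 10 were considered active.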 Values without a mark were called inactive. Calls of active or inactive are those of the source.
# Columns and labels:
# Assay in all cases: NCI-60 one-dose screen, 48 h (100 = growth as untreated, 0 = no growth, -100 = all killed)
# Settings in all cases: 10 µM unless noted
# DU-145 prostate = system: DU-145 prostate
# K-562 leukemia = system: K-562 leukemia
# MALME-3M melanoma = system: MALME-3M melanoma
# MDA-MB-231 breast = system: MDA-MB-231 breast
# RXF 393 renal = system: RXF 393 renal
# SF-268 CNS = system: SF-268 CNS
# SF-295 CNS = system: SF-295 CNS
# SF-539 CNS = system: SF-539 CNS
# UACC-257 melanoma = system: UACC-257 melanoma
# M14 melanoma = system: M14 melanoma
SMILES,growth (DU-145 prostate),growth (K-562 leukemia),growth (MALME-3M melanoma),growth (MDA-MB-231 breast),growth (RXF 393 renal),growth (SF-268 CNS),growth (SF-295 CNS),growth (SF-539 CNS),growth (UACC-257 melanoma),growth (M14 melanoma)
CC(=O)O[C@H]1CC2CCC3C(CC[C@@]4(C)C3C[C@H]([N+]3(C)CCCCC3)[C@@H]4OC(C)=O)[C@@]2(C)C[C@@H]1N1CCCCC1 (stereo not given in full),120%,104%,121%,91%,113%,115%,96.4%,110%,98%,106%
Clc1cc(Cl)c(Cl)c(-c2nnc(SCc3ccncc3Br)o2)c1,99.9%,69.5%,100%,93.3%,128%,97.8%,95.2%,90.9%,103%,97.9%
CC1CCN(S(=O)(=O)c2ccc(S(=O)(=O)N3CCCC(c4nc5c(nnn5Cc5cccc(Cl)c5)c(=O)[nH]4)C3)cc2)CC1 (stereo not given),59.8%,20.1%,46.7%,73%,15.8%,51.9%,63.6%,49.7%,54.2%,16.9%
CCCCCCCCCc1ccc(OCCOCCOCCOCCOCCOCCOCCOCCOCCO)cc1,31.5%,10.5%,-10.2% (active),-38.1% (active),29%,28.1%,0.0887% (active),29%,-25.2% (active),-11.3% (active)
COc1ccc(C2=Nc3c(N)nc(N)nc3NC(c3cccc(Nc4ccnc5cc(C(F)(F)F)ccc45)c3)C2)cc1 (stereo not given),75.5%,13.2%,78.3%,70.8%,54%,69.7%,78.9%,87.1%,87.8%,67.2%
O=[N+]([O-])c1cccc(-c2nc3cc4nc5ccccc5[nH]c4cc3n2)c1,106%,90.9%,113%,110%,115%,98.2%,100%,106%,98.3%,103%
O=C(O)c1ccc(-n2cc(/C=N/Nc3ccccc3)c(-c3ccc(F)cc3F)n2)cc1,49.2%,18.6%,70.4%,41%,92.9%,45.8%,77.2%,75.3%,114%,41.8%
CCCn1cc2c(=O)nc3sc(Cc4ccccc4)c(C)n3c2n1,104%,77.5%,112%,99.3%,119%,94.8%,120%,99.7%,88.3%,112%
C=CCN=c1sc2c(n1NC(=O)c1cc3ccc1CCc1ccc(cc1)CC3)C(=O)c1ccccc1C2=O,-90.7% (active),-12.3% (active),-88.6% (active),-6.76% (active),-26.3% (active),8.79% (active),69.2%,-98.3% (active),-72.6% (active),-93.9% (active)
COCCNC(=O)Nc1ccc2nc(-c3cccs3)c(-c3cccs3)nc2c1,96.2%,83.3%,94.8%,92.3%,82.5%,102%,78.6%,85.6%,103%,103%
Nc1ncc(-c2ccc3ncnc(Nc4cccc(Cl)c4)c3c2)cn1,28.9%,58.2%,40.4%,42.1%,25.2%,42%,44.2%,54.2%,65.7%,60.6%
CCCNC(=O)Nc1ccc2cc3ccc(NC(=O)NCCC)cc3nc2c1,118%,60.8%,79.1%,98.8%,77.7%,84.3%,115%,66.5%,87.5%,89.1%
OCCn1cc(-c2nc(-c3c[nH]c4ncccc34)cs2)c2cc(F)ccc21,83.7%,21.5%,84.9%,64.5%,51.1%,77%,72.1%,81.5%,87.8%,63.8%
